Consider 13 molecules from the supplement of paper PMC11555231.

This test deals with PADI4, Q9UM07. In words: log2 enrichment score relative to parent PADI4_3 peptide (binding to PADI4); higher = tighter binding than parent. The following applies: CaCl2: 10 mM. The essentials: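 Cyclic peptide mRNA-display library with each internal parent position randomised by NNK codons, a C-terminal HA tag and methionine reassigned to N-methyl-alanine, purified on anti-HA beads. One round, in triplicate, used bead-immobilised biotinylated His-tagged human PADI4 (100 nM) in HEPES/NaCl buffer with 10 mM CaCl2, DTT, Tween and blockers, with equilibrating washes over 10–12 h at RT. Input and eluted libraries were sequenced. Log2 enrichment (bound over input) is given relative to parent, averaged with standard deviation.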
PADI4, Q9UM07, sequence (Q9UM07 whole entry): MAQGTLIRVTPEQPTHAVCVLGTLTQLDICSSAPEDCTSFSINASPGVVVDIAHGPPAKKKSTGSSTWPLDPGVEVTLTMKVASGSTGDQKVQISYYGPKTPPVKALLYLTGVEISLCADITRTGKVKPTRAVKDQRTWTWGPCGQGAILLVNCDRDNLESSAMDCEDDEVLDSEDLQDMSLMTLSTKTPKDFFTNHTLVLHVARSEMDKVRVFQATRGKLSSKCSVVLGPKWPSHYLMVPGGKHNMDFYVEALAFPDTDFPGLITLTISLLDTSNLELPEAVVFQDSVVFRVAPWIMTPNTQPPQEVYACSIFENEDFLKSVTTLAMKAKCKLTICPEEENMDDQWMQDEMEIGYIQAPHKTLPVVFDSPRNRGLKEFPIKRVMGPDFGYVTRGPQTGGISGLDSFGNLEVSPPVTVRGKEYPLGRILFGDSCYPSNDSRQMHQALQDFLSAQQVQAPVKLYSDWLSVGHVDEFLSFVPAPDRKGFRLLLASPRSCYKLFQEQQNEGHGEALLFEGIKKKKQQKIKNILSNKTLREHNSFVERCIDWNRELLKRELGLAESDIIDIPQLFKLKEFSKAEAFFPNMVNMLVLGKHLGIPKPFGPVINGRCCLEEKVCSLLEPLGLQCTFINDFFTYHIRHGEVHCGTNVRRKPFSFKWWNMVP

In the case of YRDHHYRHPTYCG [PADI4_3_K10T K10T], the log2 enrichment score is 0.237.

Turning to YRDTHYRHPKYCG [PADI4_3_H4T H4T], the log2 enrichment score is -3.53.

Turning to YRDHHYRHPKTCG [PADI4_3_Y11T Y11T], the log2 enrichment score was -3.95.

Turning to YRDHHTRHPKYCG [PADI4_3_Y6T Y6T], the log2 enrichment score is -2.52.

Take YRDHHYRHTKYCG [PADI4_3_P9T P9T]: the log2 enrichment score was -1.92.

With YRDHTYRHPKYCG [PADI4_3_H5T H5T], the log2 enrichment score is -3.62.

For the molecule YRDHHYRHPKSCG [PADI4_3_Y11S Y11S], the log2 enrichment score was -4.12.

With YRDSHYRHPKYCG [PADI4_3_H4S H4S], the log2 enrichment score was -2.9.

With YRDHHYTHPKYCG [PADI4_3_R7T R7T], the log2 enrichment score is -1.3.

Turning to YTDHHYRHPKYCG [PADI4_3_R2T R2T], the log2 enrichment score was -1.69.

For the molecule YRTHHYRHPKYCG [PADI4_3_D3T D3T], the log2 enrichment score was -3.58.

Turning to YRDHHYRTPKYCG [PADI4_3_H8T H8T], the log2 enrichment score was -3.89.

Regarding YRSHHYRHPKYCG [PADI4_3_D3S D3S], the log2 enrichment score was -3.9.
